In PubChem BioAssay (NCI) one finds growth data, which are given here for 38 compounds.

“And” between values parts separate entries of the source, which are not always exact repeats. Equal values may be shown once. The panel holds about 83,000 compounds, 20% with a hit somewhere; the sample as a whole holds those more often.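 Single-dose data. Exposure time 48 hours. Values below 10 considered active.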 The source made the active and inactive calls.

The subject of one test is SF-268 CNS. Nature of the test: NCI-60 one-dose screen, 48 h (100 = growth as untreated, 0 = no growth, -100 = all killed). The following applies: 10 µM unless noted.
On to `COc1ccc(NC2=C(I)C(=O)C(C)=C(C)C2=O)cc1`, for which the growth is 45.3% (inactive).

On to `CC(=O)Nc1cccc(-n2c(COc3ccc(Br)cc3)nc3ccccc32)c1`, for which the growth is 91% (inactive) and 103% (inactive).

With `CCCSc1nnc(-c2sc3nc4ccccc4n3c2C)o1`, the growth is 115% (inactive).

Take `COc1cc(/C=N/NC(=O)c2ccc(OCc3nc4ccc(C)cc4[nH]3)cc2)cc(OC)c1OC`: the growth was 78.7% (inactive).

On to `COc1cc(CNC(=O)C[C@H](C)CCC=C(C)C)ccc1OCc1cn(-c2ccccc2Cl)nn1`, for which the growth was 82.4% (inactive).

`Cc1ccc(C(=O)Nc2cc(-n3ccnc3)cc(C(F)(F)F)c2)cc1-n1cc(-c2cnc3cccnn23)nn1`: the growth is 120% (inactive).

As to `O=C(Nc1ccc(Cl)c(C(F)(F)F)c1)N1CCN(c2cc(-c3cn(-c4ccccc4)nc3-c3cccc(O)c3)ccn2)CC1`, the growth is 2.35% (active).

For the compound `FC(F)(F)CN1CCN(CCn2c(C(F)(F)F)cc3c(Cl)ncnc32)CC1`, the growth is -18.5% (active).

As to `COc1cccc(C(N)=Nc2ccc(OCCCCCCCCn3cncn3)cc2)c1`, the growth is 27% (inactive).

Consider `Nc1nnc(-c2cncc(Br)c2)c(-c2c[nH]c3ccc(Br)cc23)n1`, for which the growth was 77.1% (inactive).

Consider `Nc1cc(-c2c[nH]c3ccc(Cl)cc23)nc2cc(-c3c[nH]c4ccccc34)nn12`, for which the growth is 9.75% (active).

For the compound `CN(C)CCOc1ccc(C(=O)C2[C@H](c3ccc(Cl)cc3)[C@@H](c3ccccc3)NC23C(=O)Nc2ccc(Cl)cc23)cc1` (some centres undefined), the growth was -64% (active).

As to `O=C(NNC(=S)NC(=O)c1ccccc1)c1ccc(OCc2nc3ccc(Cl)cc3[nH]2)cc1`, the growth was -2.2% (active).

On to `O=C(c1ccc(Cl)cc1)C1[C@H](c2ccccc2Cl)[C@@H](c2ccccc2)NC12C(=O)Nc1ccc(Br)cc12` (some centres undefined), for which the growth is -45.1% (active).

In the case of `COc1ccc(CCC2NCCc3c(Br)c4c(c(OC)c32)OCO4)cc1` (centres undefined), the growth was 20.3% (inactive).

Consider `O=C(Nc1ccc(Br)cc1)Nc1ccc(-c2ccc3c(c2)NC(=O)/C3=C\c2ccc[nH]2)cc1`, for which the growth is 40.3% (inactive).

With `O=C(Nc1ccc(S(=O)(=O)N2CCCCC2)cc1)C(Cl)Cl`, the growth was 105% (inactive).

In the case of `O=C(N/N=C/c1ccc(Br)o1)c1[nH]c2ccc(Br)cc2c1-c1ccccc1`, the growth is -12.2% (active).

On to `COc1cc(/C=C/C(=O)c2ccc(S(=O)(=O)NCCNc3nc(N(C)C)nc(N4CCOCC4)n3)cc2)cc(OC)c1OC`, for which the growth was -3.35% (active).

For `CCCCNC(=S)Nc1ccc(OCc2nc3ccc(Cl)cc3[nH]2)cc1`, the growth was 48.3% (inactive).

With `COc1ccc(-c2cc(C(=O)N=Nc3c(O)[nH]c4ccc(Cl)cc34)c3ccccc3n2)cc1OC`, the growth was 118% (inactive).

For the compound `NS(=O)(=O)c1cccc(Nc2nc(SCC(=O)c3ccc(F)cc3)nc3ccccc23)c1`, the growth is 8.21% (active).

Turning to `COc1ccc2[nH]c(O)c(N=Nc3nc(-c4ccccc4)cs3)c2c1`, the growth was 17.1% (inactive).

For the compound `COc1ccc(OC)c(Cn2cc(C#N)c(N)c2C(=O)c2ccc(Br)cc2)c1`, the growth is 68.5% (inactive).

`CC1=C(C)C(=O)C(N2CCSCC2)=CC1=O`: the growth is 102% (inactive).

As for `N#Cc1c(-c2ccc(F)cc2)nc(SCc2ccc(F)cc2)nc1N1CCNCC1`, the growth was 41.5% (inactive).

With `COc1ccc2[nH]cc(-c3cc4nc(-c5cn(C)c6ncccc56)cc(N)n4n3)c2c1`, the growth was 32.8% (inactive).

On to `O=C1Nc2ccccc2/C1=C\c1ccc(OCC(=O)c2ccc(Br)cc2)cc1`, for which the growth is 86.9% (inactive).

Take `Nc1nn2c(-c3cc4ccccc4oc3=O)ccnc2c1N=Nc1ccccc1`: the growth is 61.8% (inactive).

With `O=c1c(-c2nc(-c3ccccc3)c(-c3ccccc3)[nH]2)coc2ccc(F)cc12`, the growth was 64% (inactive).

As to `Cc1ccccc1Nc1nnc(-c2c[nH]c3ccccc23)o1`, the growth was 59% (inactive).

Regarding `O=CNc1cccc(-n2cnc3cc(-c4ccc(O)cc4)ccc32)c1`, the growth is 40.7% (inactive).

`CC1(C)CC(=O)C2=C(C1)OC(N)=C(c1nc3ccccc3[nH]1)C2c1ccc(Cl)cc1` (centres undefined): the growth is 67.8% (inactive) and 102% (inactive).

As to `CN1C(=O)/C(=C\C(=O)c2cc3ccccc3oc2=O)c2ccccc21`, the growth was 77.4% (inactive).

For the compound `Cc1cc(N=C(N)c2ccccc2)ccc1OCCCCCCCCn1ccnc1`, the growth was -12.2% (active).

In the case of `Cc1ccc(C2CC(c3ccc(NC(=S)Nc4ccccc4)cc3)=NN2c2ccc(S(N)(=O)=O)cc2)cc1` (centres undefined), the growth was 15.6% (inactive).

On to `COc1cc(CNC(=O)[C@]23CCC(C)(C)CC2C2=CCC4[C@@]5(C)CCC(OC(C)=O)C(C)(C)C5CC[C@@]4(C)[C@]2(C)CC3)ccc1OCc1cn(-c2ccc(Cl)cc2Cl)nn1` (some centres undefined), for which the growth is 110% (inactive).

As to `Nc1ccc(-c2ccc3ncnc(N4CCc5cc(F)c(Cl)cc54)c3c2)cn1`, the growth is 24% (inactive).

For a further test, the system named is SF-295 CNS. Described as above. Conditions: 10 µM unless noted.
For the compound `COc1ccc(NC2=C(I)C(=O)C(C)=C(C)C2=O)cc1`, the growth is 79% (inactive).

As for `CC(=O)Nc1cccc(-n2c(COc3ccc(Br)cc3)nc3ccccc32)c1`, the growth was 89.6% (inactive) and 103% (inactive).

On to `CCCSc1nnc(-c2sc3nc4ccccc4n3c2C)o1`, for which the growth was 105% (inactive).

As for `COc1cc(/C=N/NC(=O)c2ccc(OCc3nc4ccc(C)cc4[nH]3)cc2)cc(OC)c1OC`, the growth was 40.4% (inactive).

With `COc1cc(CNC(=O)C[C@H](C)CCC=C(C)C)ccc1OCc1cn(-c2ccccc2Cl)nn1`, the growth is 56.4% (inactive).

Turning to `Cc1ccc(C(=O)Nc2cc(-n3ccnc3)cc(C(F)(F)F)c2)cc1-n1cc(-c2cnc3cccnn23)nn1`, the growth is 107% (inactive).

As for `O=C(Nc1ccc(Cl)c(C(F)(F)F)c1)N1CCN(c2cc(-c3cn(-c4ccccc4)nc3-c3cccc(O)c3)ccn2)CC1`, the growth was -37.2% (active).

Take `FC(F)(F)CN1CCN(CCn2c(C(F)(F)F)cc3c(Cl)ncnc32)CC1`: the growth was 67.1% (inactive).

As for `Nc1nnc(-c2cncc(Br)c2)c(-c2c[nH]c3ccc(Br)cc23)n1`, the growth was 74.5% (inactive).

Turning to `Nc1cc(-c2c[nH]c3ccc(Cl)cc23)nc2cc(-c3c[nH]c4ccccc34)nn12`, the growth was -79.4% (active).

For the compound `CN(C)CCOc1ccc(C(=O)C2[C@H](c3ccc(Cl)cc3)[C@@H](c3ccccc3)NC23C(=O)Nc2ccc(Cl)cc23)cc1` (some centres undefined), the growth was -89.3% (active).

Regarding `O=C(NNC(=S)NC(=O)c1ccccc1)c1ccc(OCc2nc3ccc(Cl)cc3[nH]2)cc1`, the growth is -80.9% (active).

`O=C(c1ccc(Cl)cc1)C1[C@H](c2ccccc2Cl)[C@@H](c2ccccc2)NC12C(=O)Nc1ccc(Br)cc12` (some centres undefined): the growth was -88.1% (active).

As to `COc1ccc(CCC2NCCc3c(Br)c4c(c(OC)c32)OCO4)cc1` (centres undefined), the growth is 4.87% (active).

On to `O=C(Nc1ccc(Br)cc1)Nc1ccc(-c2ccc3c(c2)NC(=O)/C3=C\c2ccc[nH]2)cc1`, for which the growth was 22.9% (inactive).

As for `O=C(Nc1ccc(S(=O)(=O)N2CCCCC2)cc1)C(Cl)Cl`, the growth was 106% (inactive).

Regarding `O=C(N/N=C/c1ccc(Br)o1)c1[nH]c2ccc(Br)cc2c1-c1ccccc1`, the growth is -25.8% (active).

As for `COc1cc(/C=C/C(=O)c2ccc(S(=O)(=O)NCCNc3nc(N(C)C)nc(N4CCOCC4)n3)cc2)cc(OC)c1OC`, the growth is -68.1% (active).

Consider `CCCCNC(=S)Nc1ccc(OCc2nc3ccc(Cl)cc3[nH]2)cc1`, for which the growth is 67.6% (inactive).

For the compound `COc1ccc(-c2cc(C(=O)N=Nc3c(O)[nH]c4ccc(Cl)cc34)c3ccccc3n2)cc1OC`, the growth was 101% (inactive).

For the compound `NS(=O)(=O)c1cccc(Nc2nc(SCC(=O)c3ccc(F)cc3)nc3ccccc23)c1`, the growth is -5.65% (active).

With `COc1ccc2[nH]c(O)c(N=Nc3nc(-c4ccccc4)cs3)c2c1`, the growth is -8.96% (active).

On to `COc1ccc(OC)c(Cn2cc(C#N)c(N)c2C(=O)c2ccc(Br)cc2)c1`, for which the growth is 39.1% (inactive).

For `CC1=C(C)C(=O)C(N2CCSCC2)=CC1=O`, the growth is 104% (inactive).

As for `N#Cc1c(-c2ccc(F)cc2)nc(SCc2ccc(F)cc2)nc1N1CCNCC1`, the growth is -79.9% (active).

For `COc1ccc2[nH]cc(-c3cc4nc(-c5cn(C)c6ncccc56)cc(N)n4n3)c2c1`, the growth was -71.4% (active).

Take `O=C1Nc2ccccc2/C1=C\c1ccc(OCC(=O)c2ccc(Br)cc2)cc1`: the growth was 58.6% (inactive).

With `Nc1nn2c(-c3cc4ccccc4oc3=O)ccnc2c1N=Nc1ccccc1`, the growth was 72.3% (inactive).

Consider `O=c1c(-c2nc(-c3ccccc3)c(-c3ccccc3)[nH]2)coc2ccc(F)cc12`, for which the growth is 71.5% (inactive).

As for `Cc1ccccc1Nc1nnc(-c2c[nH]c3ccccc23)o1`, the growth was 8.71% (active).

As to `O=CNc1cccc(-n2cnc3cc(-c4ccc(O)cc4)ccc32)c1`, the growth is 25.5% (inactive).

As for `CC1(C)CC(=O)C2=C(C1)OC(N)=C(c1nc3ccccc3[nH]1)C2c1ccc(Cl)cc1` (centres undefined), the growth was 22.9% (inactive) and 103% (inactive).

As to `CN1C(=O)/C(=C\C(=O)c2cc3ccccc3oc2=O)c2ccccc21`, the growth is 97.3% (inactive).

For `Cc1ccc(C2CC(c3ccc(NC(=S)Nc4ccccc4)cc3)=NN2c2ccc(S(N)(=O)=O)cc2)cc1` (centres undefined), the growth was 8.39% (active).

As to `COc1cc(CNC(=O)[C@]23CCC(C)(C)CC2C2=CCC4[C@@]5(C)CCC(OC(C)=O)C(C)(C)C5CC[C@@]4(C)[C@]2(C)CC3)ccc1OCc1cn(-c2ccc(Cl)cc2Cl)nn1` (some centres undefined), the growth was 100% (inactive).

With `Nc1ccc(-c2ccc3ncnc(N4CCc5cc(F)c(Cl)cc54)c3c2)cn1`, the growth was 7.68% (active).
